Compounds with a hit are over-represented: about 3.5% of the library has one in this group of screens.
TRb-SRC2 inh = inhibitors of human thyroid hormone receptor beta-SRC2 interaction. P10828. TRbeta-SRC2 peptide binding, fluorescence polarization; receptor liganded with 1 µM T3. Potency, µM (doses to about 106 µM), hits mostly inhibitors. hit rate 0.065% among 280,000; also: nearly all actives have a fitted effect of over 50% in size
Target sequence (P10828 whole entry, looked up): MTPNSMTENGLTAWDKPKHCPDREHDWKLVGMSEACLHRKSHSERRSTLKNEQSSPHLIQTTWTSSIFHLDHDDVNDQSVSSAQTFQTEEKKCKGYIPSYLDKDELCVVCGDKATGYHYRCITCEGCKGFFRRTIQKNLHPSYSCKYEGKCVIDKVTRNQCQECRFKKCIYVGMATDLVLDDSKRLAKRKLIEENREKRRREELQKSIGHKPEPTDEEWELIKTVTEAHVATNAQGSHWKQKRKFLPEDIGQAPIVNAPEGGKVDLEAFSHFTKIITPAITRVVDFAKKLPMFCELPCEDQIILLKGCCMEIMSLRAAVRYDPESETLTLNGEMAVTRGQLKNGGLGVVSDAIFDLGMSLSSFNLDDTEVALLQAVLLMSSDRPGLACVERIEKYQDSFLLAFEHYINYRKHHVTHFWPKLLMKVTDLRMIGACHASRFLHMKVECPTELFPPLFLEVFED
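Fluorescence polarization of 20 nM Texas Red SRC2 peptide (20-aa NR interaction domain) bound to 0.6 uM human TRb ligand-binding domain, with 1 uM T3, after 5 hr at ambient temperature; inhibition seen as decreased polarization.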
Tau fibril ThT = blocks human tau fibril formation measured by thioflavin T | P10636 | recombinant tau K18 P301L, heparin-induced fibrillization, ThT fluorescence | Potency, µM (doses to about 57.4 µM), usual class: inhibitors | hit rate 2.1% among 270,000 | AID 1460; also: nearly all actives have a fitted effect of over 55% in size
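Heparin-induced fibrillization of the P301L-mutant K18 repeat-domain fragment of human tau was followed by ThT binding in quantitative high-throughput format.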
TexasRed fluor = Texas Red fluorescence interference in TRb-SRC2 counter-screen; TRb/SRC2 Texas Red total fluorescence interference; Potency, µM (top dose mostly 106 µM); hit rate 0.29% among 280,000; AID 1479; active = well fitted curve in either direction with a large enough effect; inconclusive = small, poorly fitted or top-dose-only effect
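Human TRb ligand-binding domain at 0.6 uM with 20 nM Texas Red SRC2 peptide in Tris buffer containing 1 uM T3 and 5% DMSO, incubated with compound 5 h at ambient temperature. Total fluorescence (555/632 nm) calculated as parallel + 2 × perpendicular.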
Tau fluor cs = counter-screen for tau fibril formation inhibitors; tau K18 P301L (four-repeat tau fragment) Alexa594 fluorescence, heparin fibrillization; Potency, µM (doses to about 57.7 µM); hit rate 0.93% among 280,000; AID 1463; also: nearly all actives have a fitted effect of over 55% in size
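Human K18 P301L tau (15 uM unlabeled plus 0.24 uM Alexa 594-labeled, final) in 100 mM sodium acetate pH 7 was mixed with compound and 20 uM heparin and incubated 6 hr at 37 C.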
KDM4E inh = blocks human JMJD2E demethylase activity; Potency, µM (highest dose often 57.1 µM), actives largely listed as inhibitors; AID 2147; hit rate 1.6% among 230,000; JMJD2E catalytic domain, FDH-coupled NADH fluorescence (FDH is formaldehyde dehydrogenase); also: nearly all actives have a fitted effect of over 50% in size
Tau fibril FP = inhibitors of human tau fibril formation | Potency, µM (top dose mostly 57.7 µM), actives largely listed as inhibitors | AID 1468 | K18 P301L tau heparin fibrillization, Alexa594 FP, 6 h | P10636 | hit rate 0.39% among 280,000; also: nearly all actives have a fitted effect of over 55% in size
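FP of Alexa 594-tau after heparin (20 uM) induction. Substrate: human K18 P301L, 15 uM unlabeled, 0.24 uM labeled. Buffer 100 mM sodium acetate pH 7. 6 hr, 37 C.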
Hits are given with their value; [ ] = another dose, or the depositor's remark. Unless noted, calls follow the shape of the dose curve; as a rule, active = well fitted curve in the direction sought with a large enough effect; inconclusive = small, poorly fitted or top-dose-only effect, or another doubt; inactive = no such curve, though single readings can be large; an effect the other way counts as inactive or inconclusive.

Screening CC(=O)CC1OC(=O)C(Br)=C1NCc1ccccc1 (stereo unspecified) returned TRb-SRC2 inh inactive, Tau fibril ThT 8.9µM, TexasRed fluor inactive, Tau fluor cs inactive, KDM4E inh inactive and Tau fibril FP inconclusive.
Screening O=C(Nc1cc(Cl)cc(Cl)c1)c1ccc(F)c(S(=O)(=O)N2CCN(c3ccccc3F)CC2)c1 returned TRb-SRC2 inh inactive, Tau fibril ThT inactive, TexasRed fluor inactive, Tau fluor cs inactive and Tau fibril FP 20µM.
CCOc1ccc2c(c1)[nH]c(=S)n2C was read as TRb-SRC2 inh inactive, Tau fibril ThT inactive, TexasRed fluor inactive, Tau fluor cs inactive, KDM4E inh inactive and Tau fibril FP inactive.
For Cc1ccc(C2CC(=O)Oc3cc(O)ccc32)cc1 (stereo unspecified) the results were TRb-SRC2 inh inconclusive, Tau fibril ThT inactive, TexasRed fluor inconclusive, Tau fluor cs inactive, KDM4E inh inactive and Tau fibril FP inconclusive.
For COCCNC(=S)N/N=C/c1ccccc1C(=O)O the results were TRb-SRC2 inh inactive, Tau fibril ThT inactive, TexasRed fluor inactive, Tau fluor cs inactive, KDM4E inh inactive and Tau fibril FP inactive.
Screening O=C(NCCc1csc2nc(-c3ccc(F)cc3)nn12)c1ccco1 returned TRb-SRC2 inh inactive, Tau fibril ThT inactive, TexasRed fluor inactive, Tau fluor cs inactive and Tau fibril FP inactive.
Nc1sc(-c2ccccc2)cc1C(=O)N/N=C/c1ccc(Cl)cc1 was read as TRb-SRC2 inh inactive, Tau fibril ThT 4µM, TexasRed fluor inactive, Tau fluor cs 14µM[quencher], KDM4E inh inactive and Tau fibril FP inactive.
For CN1/C(=C/C(=O)c2nc(S(C)(=O)=O)ncc2Cl)C(C)(C)c2ccccc21 the results were TRb-SRC2 inh inactive, Tau fibril ThT 5.01µM, TexasRed fluor inactive, Tau fluor cs inactive, KDM4E inh inactive and Tau fibril FP inactive.
Screening Clc1ccc(Nc2ccc(NCc3ccccc3)nn2)cc1 returned TRb-SRC2 inh inactive, Tau fibril ThT inconclusive, TexasRed fluor inactive, Tau fluor cs 12.6µM[quencher], KDM4E inh inconclusive and Tau fibril FP inactive.
NS(=O)(=O)c1ccc(N=Nc2c(=O)[nH]n3c(=O)c4c([nH]c23)CCCC4)cc1 was read as TRb-SRC2 inh inactive, Tau fibril ThT 7.9µM, TexasRed fluor inactive, Tau fluor cs inactive, KDM4E inh 28µM and Tau fibril FP inactive.
Screening Cc1cccc(N2CCN(S(=O)(=O)c3cc(C(=O)Nc4ccc(Oc5ccccc5)cc4)ccc3F)CC2)c1C returned TRb-SRC2 inh inactive, Tau fibril ThT inactive, TexasRed fluor inactive, Tau fluor cs inactive and Tau fibril FP 28µM.
`O=C1N=C(c2ccccc2)S/C1=C\c1cccs1` gave TRb-SRC2 inh inactive, Tau fibril ThT 7.9µM, TexasRed fluor inactive, Tau fluor cs inconclusive, KDM4E inh inactive and Tau fibril FP inconclusive.
`CCC[C@@H]1C[C@@]1(CCC)C(NC(=O)c1cccs1)c1ccc(Cl)cc1` (stereo partly specified) gave TRb-SRC2 inh inactive, Tau fibril ThT inactive, TexasRed fluor inactive, Tau fluor cs inactive, KDM4E inh inactive and Tau fibril FP inactive.
Screening O=C(NN1C(=O)c2ccccc2NC1c1cccnc1)c1ccccc1 (stereo unspecified) returned TRb-SRC2 inh inactive, Tau fibril ThT inactive, TexasRed fluor inactive, Tau fluor cs inactive, KDM4E inh inconclusive and Tau fibril FP inactive.
Screening CCS(=O)(=O)c1nc(NC(C)=O)n[nH]1 returned TRb-SRC2 inh inactive, Tau fibril ThT inactive, TexasRed fluor inactive, Tau fluor cs inactive, KDM4E inh inconclusive and Tau fibril FP inactive.
Screening O=C(CNC(=O)c1ccc2c(c1)OCO2)N/N=C(Br)/C=C/c1ccccc1 returned TRb-SRC2 inh inactive, Tau fibril ThT inactive, TexasRed fluor inactive, Tau fluor cs inactive, KDM4E inh inactive and Tau fibril FP inactive.
For COc1cc(/C=N\Nc2ccc([N+](=O)[O-])cc2)ccc1OCC(=O)Nc1ccc(C)c(C)c1 the results were TRb-SRC2 inh inactive, Tau fibril ThT 1.6µM, TexasRed fluor inactive, Tau fluor cs 7.1µM[quencher], KDM4E inh inactive and Tau fibril FP inactive.
For O=C(NCCn1cc(SCc2ccc(C(F)(F)F)cc2)c2ccccc21)c1ccccc1F the results were TRb-SRC2 inh inactive, Tau fibril ThT inconclusive, TexasRed fluor inactive, Tau fluor cs inconclusive and Tau fibril FP inactive.

Source: PubChem (National Center for Advancing Translational Sciences (NCATS))
